Measurements published in PubChem BioAssay (NCI).
Where “and” joins values, the source holds several entries; their conditions need not be identical. Equal entries are not always repeated. This is part of a sample that, as a whole, favours compounds with a hit. Of some 83,000 tested, about 20% had one in any assay.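 Note: values are percent growth. 100 is the growth of untreated cells, values between 100 and 0 indicate rising inhibition; between -100 and 0 indicates cell death.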 Calls of active or inactive are those of the source. How the source made its calls: active means growth percent below 10; inactive means the rest.

Legend:
Experiment in all cases: NCI-60 one-dose screen, 48 h (100 = growth as untreated, 0 = no growth, -100 = all killed)
Conditions in all cases: 10 µM unless noted
DU-145 prostate = tested on: DU-145 prostate
K-562 leukemia = tested on: K-562 leukemia
MALME-3M melanoma = tested on: MALME-3M melanoma
MDA-MB-231 breast = tested on: MDA-MB-231 breast
RXF 393 renal = tested on: RXF 393 renal
SF-268 CNS = tested on: SF-268 CNS
SF-295 CNS = tested on: SF-295 CNS
SF-539 CNS = tested on: SF-539 CNS
UACC-257 melanoma = tested on: UACC-257 melanoma
M14 melanoma = tested on: M14 melanoma

Measured: growth

OCCCc1ccccc1
inactive: DU-145 prostate 118% | K-562 leukemia 121% | MALME-3M melanoma 75.8% | MDA-MB-231 breast 97.8% | RXF 393 renal 105% | SF-268 CNS 108% | SF-295 CNS 107% | SF-539 CNS 112% | UACC-257 melanoma 102% | M14 melanoma 100%

CN1C2C=CC(=O)C1C1C(=O)N(c3ccccc3)C(=O)C12 (centres undefined)
inactive: DU-145 prostate 37.3% | K-562 leukemia 40.8% | MALME-3M melanoma 82.5% | MDA-MB-231 breast 93.9% | RXF 393 renal 59.1% | SF-268 CNS 74.1% | SF-295 CNS 99% | SF-539 CNS 66.5% | UACC-257 melanoma 81.8% | M14 melanoma 105%

OC1CCCN(Cc2ccccc2)C1 (centres undefined)
inactive: DU-145 prostate 121% | K-562 leukemia 111% | MALME-3M melanoma 104% | MDA-MB-231 breast 103% | RXF 393 renal 107% | SF-268 CNS 102% | SF-295 CNS 114% | SF-539 CNS 109% | UACC-257 melanoma 93.9% | M14 melanoma 98.7%

O=c1[nH]c(=O)n(C2OC(CO)C(O)C2O)cc1I (centres undefined)
inactive: DU-145 prostate 117% and 112% | K-562 leukemia 95.1% and 128% | MALME-3M melanoma 100% and 107% | MDA-MB-231 breast 109% and 111% | RXF 393 renal 114% and 123% | SF-268 CNS 102% and 112% | SF-295 CNS 125% and 102% | SF-539 CNS 105% and 102% | UACC-257 melanoma 97.3% and 101% | M14 melanoma 104% and 90.5%

CCCCCCC(C)CC1=C(O)c2ccccc2C(=O)C1=O (centres undefined)
inactive: DU-145 prostate 45.2% | K-562 leukemia 31.1% | MALME-3M melanoma 54.9% | MDA-MB-231 breast 66.2% | RXF 393 renal 60% | SF-268 CNS 53.2% | SF-295 CNS 35.4% | SF-539 CNS 34% | UACC-257 melanoma 38.2% | M14 melanoma 44.1%

Oc1cccnc1CN1CCOCC1
inactive: DU-145 prostate 108% and 116% | K-562 leukemia 108% and 105% | MALME-3M melanoma 106% | MDA-MB-231 breast 104% and 86.9% | RXF 393 renal 114% and 112% | SF-268 CNS 106% and 116% | SF-295 CNS 111% and 105% | SF-539 CNS 92.6% and 94.9% | UACC-257 melanoma 99.6% and 98.2% | M14 melanoma 109% and 103%

CCN(C)c1ccccc1
inactive: DU-145 prostate 108% | K-562 leukemia 110% | MALME-3M melanoma 96% | MDA-MB-231 breast 98.8% | RXF 393 renal 106% | SF-268 CNS 99.1% | SF-295 CNS 91% | SF-539 CNS 97.7% | UACC-257 melanoma 103% | M14 melanoma 100%

Cc1cc(Cl)nc(Nc2ccccc2)n1
inactive: DU-145 prostate 107% | K-562 leukemia 79.9% | MALME-3M melanoma 101% | MDA-MB-231 breast 105% | RXF 393 renal 96.3% | SF-268 CNS 99.1% | SF-295 CNS 91.8% | SF-539 CNS 96.6% | UACC-257 melanoma 106% | M14 melanoma 97.6%

COc1ccc(COC=O)cc1
inactive: DU-145 prostate 98.7% | K-562 leukemia 96.5% | MALME-3M melanoma 102% | MDA-MB-231 breast 112% | RXF 393 renal 110% | SF-268 CNS 95.9% | SF-295 CNS 101% | SF-539 CNS 105% | UACC-257 melanoma 98.5% | M14 melanoma 104%

O=C1c2ccccc2CN1c1ccccc1
inactive: DU-145 prostate 115% | K-562 leukemia 94.2% | MALME-3M melanoma 118% | MDA-MB-231 breast 95.4% | RXF 393 renal 105% | SF-268 CNS 107% | SF-295 CNS 104% | SF-539 CNS 102% | UACC-257 melanoma 103% | M14 melanoma 100%

CCN(CC)CCNC(=O)c1ccc(NCN2C(=O)NC(c3ccccc3)(c3ccccc3)C2=O)cc1
inactive: DU-145 prostate 108% and 122% | K-562 leukemia 110% and 108% | MALME-3M melanoma 96.1% | MDA-MB-231 breast 114% and 103% | RXF 393 renal 106% and 118% | SF-268 CNS 102% and 101% | SF-295 CNS 94.1% | SF-539 CNS 104% | UACC-257 melanoma 100% and 106% | M14 melanoma 105% and 96.3%

CS(=O)(=O)OCC1NC(=O)C(COS(C)(=O)=O)NC1=O (centres undefined)
inactive: DU-145 prostate 111% and 102% | K-562 leukemia 81.6% and 104% | MALME-3M melanoma 98.1% and 103% | MDA-MB-231 breast 108% and 104% | RXF 393 renal 83.2% and 100% | SF-268 CNS 113% and 60.2% | SF-295 CNS 133% and 102% | SF-539 CNS 106% and 97.9% | UACC-257 melanoma 75.5% and 116% | M14 melanoma 91.8% and 93.5%

O=C1C=CC[C@H](/C=C/c2ccccc2)O1
14.6% (inactive) and -20.2% (active): K-562 leukemia
13.2% (inactive) and -60.2% (active): SF-539 CNS
active: DU-145 prostate -3.41% and 0.622% | SF-268 CNS 7.78% and 7.94% | SF-295 CNS -0.286% and 0.195%
inactive: MALME-3M melanoma 61.9% and 55.5% | MDA-MB-231 breast 55.6% and 36.6% | UACC-257 melanoma 47% and 15.3% | M14 melanoma 53.7% and 27.8%

O=C1c2cccnc2-c2ncccc21
inactive: DU-145 prostate 112% [100 µM] | K-562 leukemia 115% [100 µM] | MALME-3M melanoma 103% [100 µM] | MDA-MB-231 breast 118% [100 µM] | RXF 393 renal 109% [100 µM] | SF-268 CNS 106% [100 µM] | SF-295 CNS 103% [100 µM] | SF-539 CNS 104% [100 µM] | UACC-257 melanoma 98% [100 µM] | M14 melanoma 104% [100 µM]

CC(O)CCNC(c1ccccc1)C(O)c1ccccc1 (centres undefined)
inactive: DU-145 prostate 131% | K-562 leukemia 101% | MALME-3M melanoma 123% | MDA-MB-231 breast 104% | RXF 393 renal 115% | SF-268 CNS 111% | SF-295 CNS 102% | SF-539 CNS 115% | UACC-257 melanoma 108% | M14 melanoma 104%

O=C(O)c1cccc(Br)c1
inactive: DU-145 prostate 113% and 114% | K-562 leukemia 89.4% and 93.6% | MALME-3M melanoma 99.5% and 107% | MDA-MB-231 breast 97.9% and 114% | RXF 393 renal 108% and 107% | SF-268 CNS 101% and 102% | SF-295 CNS 94.3% and 98.2% | SF-539 CNS 94% and 98.7% | UACC-257 melanoma 97.6% and 85.2% | M14 melanoma 99.7% and 103%
